Screens: PubChem BioAssay, National Center for Advancing Translational Sciences (NCATS)
Hits are enriched below; roughly 1.1% of the tested compounds scored in any of these assays.
TRPV1 ag – activates the human vanilloid receptor TRPV1; TRPV1-expressing cells, Fluo-8 calcium influx, agonist mode; activation, % at 8.33 µM; 0.19% of 320,000 active; in the data active = activation above about 80%; inconclusive = between about 30% and that limit; note: 0% is about no effect
Target sequence (Q8NER1 whole entry, looked up): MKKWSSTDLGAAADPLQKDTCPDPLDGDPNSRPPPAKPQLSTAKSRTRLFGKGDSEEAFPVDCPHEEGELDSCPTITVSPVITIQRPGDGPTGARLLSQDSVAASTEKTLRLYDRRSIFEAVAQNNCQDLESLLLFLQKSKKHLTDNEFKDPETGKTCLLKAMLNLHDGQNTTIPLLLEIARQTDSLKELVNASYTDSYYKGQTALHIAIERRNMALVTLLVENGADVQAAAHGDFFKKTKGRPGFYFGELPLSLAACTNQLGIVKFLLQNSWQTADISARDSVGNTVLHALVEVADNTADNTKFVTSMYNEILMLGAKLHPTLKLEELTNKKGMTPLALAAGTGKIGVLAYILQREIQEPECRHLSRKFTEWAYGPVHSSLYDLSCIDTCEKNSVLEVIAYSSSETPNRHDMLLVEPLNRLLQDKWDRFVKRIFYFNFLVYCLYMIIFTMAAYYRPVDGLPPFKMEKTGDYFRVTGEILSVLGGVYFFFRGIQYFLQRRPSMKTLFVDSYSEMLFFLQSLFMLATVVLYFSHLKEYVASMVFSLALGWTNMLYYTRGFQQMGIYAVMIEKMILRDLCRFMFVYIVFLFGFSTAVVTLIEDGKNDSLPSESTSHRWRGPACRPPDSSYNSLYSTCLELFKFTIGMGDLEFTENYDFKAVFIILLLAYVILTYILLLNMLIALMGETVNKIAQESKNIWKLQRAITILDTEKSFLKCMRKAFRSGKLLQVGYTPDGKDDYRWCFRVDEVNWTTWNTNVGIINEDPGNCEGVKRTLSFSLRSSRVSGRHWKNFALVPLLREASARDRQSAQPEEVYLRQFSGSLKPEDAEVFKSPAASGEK
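TRPV1-expressing cells were cultured overnight at 35.5C and loaded with Fluo-8 calcium dye for 40 to 90 min at room temperature. After a 10 s baseline, compound was added and calcium influx was read kinetically for 3 min (ex 480/em 520 nm).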
gsp antag – antagonizes gsp, the McCune-Albright syndrome mutation; gsp-mutant cells, cAMP HTRF, 30 min; Potency, µM (highest dose often 76.9 µM), for the others: at the top dose activity change, negative = inhibition, most hits filed as inhibitors; 0.4% of 340,000 active; AID 624288; calls by dose curve; cell line not stated here;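 note: intracellular cAMP measured with PDE inhibitor Ro 20-1724 present during compound exposure; potency is the fitted concentration of half-maximal effect; % is set by controls: 0 for no effect and ±100 for the full control effect; nearly all actives have a fitted effect of over 65% in size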
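HTRF cAMP read-out (cAMP-d2 plus anti-cAMP antibody-K in lysis buffer, 30 min RT). Before lysis, cells are exposed to compounds with […] for 30 min at 37C in DPBS containing Ca/Mg, BSA and Tween 20.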
RXFP1 agonist – agonists of human relaxin receptor RXFP1 | 0.3% of 370,000 active | Potency, µM (titrated, usually from 57.5 µM), inactives show top-dose activation, hits mostly activators | HEK293T-RXFP1 cAMP TR-FRET, 30 min; response scale: percent of porcine relaxin response, buffer zero | AID 2676 | Q9HBX9; active = well fitted activation curve with a large enough effect; inconclusive = small, poorly fitted or top-dose-only effect; note: potency is the fitted concentration of half-maximal effect; % is set by controls: 0 for no effect and ±100 for the full control effect; nearly all actives have a fitted effect of over 60% in size
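HEK293T cells stably expressing RXFP1 were pretreated with the PDE4 inhibitor Ro 20174, exposed to compounds for 30 min at 37C, lysed, and cAMP was read by TR-FRET. Data normalized to buffer (basal) and 29 nM porcine relaxin (100%).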
TRPV1 PAM – potentiators of human vanilloid receptor 1 (TRPV1) | Q8NER1 | TRPV1-expressing cells, Fluo-8 calcium influx, capsaicin EC20 potentiation | potentiation, % at 8.33 µM | 0.02% of 320,000 active; in the data active = potentiation above about 80%; inconclusive = between about 30% and that limit; note: 0% is about no effect
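TRPV1-expressing cells were cultured overnight at 35.5C and loaded with Fluo-8 calcium dye for 40 to 90 min at room temperature. After a 10 s baseline, compound was added and calcium influx was read kinetically for 3 min (ex 480/em 520 nm).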
RXFP1 antag – blocks the human relaxin receptor RXFP1; Q9HBX9; HEK293-RXFP1, relaxin-stimulated cAMP HTRF, 30 min; hits give low values; 0.59% of 350,000 active; AID 1259400; activity change, negative = inhibition, % at 57.5 µM;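 active = activity change of -60% or lower, but not beyond a set lower limit; inconclusive = change between -60% and -40%, or beyond the set limit; inactive = change above -40%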; note: % is set by controls: 0 for no effect and ±100 for the full control effect
gsp agonist – agonists of gsp mutant (McCune-Albright syndrome); 0.13% of 340,000 active; Potency, µM (series often up to 76.9 µM), for inactives: top-dose activation (cAMP increase), most hits filed as activators; gsp mutant cells, cAMP HTRF, 30 min; AID 624287; active = well fitted activation curve with a large enough effect; inconclusive = small, poorly fitted or top-dose-only effect, or another doubt; inactive = no such curve, though single readings can be large or run the other way; cell line not stated here;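 note: phosphodiesterase inhibitor Ro 20-1724 added with compounds to block cAMP breakdown; potency is the fitted concentration of half-maximal effect; nearly all actives have a fitted effect of over 60% in size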
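Cells stably selected in G418 were plated at 2000/well, grown 16-24 hr, then given compounds in DMSO with the PDE inhibitor […] (300 uM solution added) for 30 min at 37C; cAMP was read by HTRF.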
Starred values were filed as active, the others as inactive; [ ] = dose if it differs, or a comment.

Screening CCN(CC)CCNC(=O)c1c(C)n(-c2ccccc2)c2cc(Br)c(OC)cc12 returned TRPV1 ag inconclusive, gsp antag 15.3%, RXFP1 agonist -2.1%, TRPV1 PAM -18.5, RXFP1 antag -78.1* and gsp agonist 24.6%.
Screening C=CCNCc1ccc(C(=O)NCCCCCCC)cc1[N+](=O)[O-] returned TRPV1 ag inconclusive, gsp antag 3.0%, RXFP1 agonist 0.1%, TRPV1 PAM 2.2 and gsp agonist -6.8%.
CC1C=CCC2C(=O)N(c3cccc(C(=O)N4CCN(c5ccc(F)cc5)CC4)c3)C(=O)C12 (stereo not given) was read as TRPV1 ag 6.7, gsp antag -12.4%, RXFP1 agonist -0.3%, TRPV1 PAM 8.6, RXFP1 antag 6.2 and gsp agonist 28.2µM*.
O=C(O)CCCNC(=O)c1ccc(NC(=O)Cc2ccc(Cl)cc2)cc1 was read as TRPV1 ag -3.9, gsp antag -0.1%, RXFP1 agonist 0.3%, TRPV1 PAM 24.8, RXFP1 antag -6.5 and gsp agonist -22.9%.
`O=C(O)Cc1ccccc1Oc1ccc(Cl)cc1Cl` gave RXFP1 antag -8.6.
Screening Cc1cccc(N2CCN(C(=O)c3ccccn3)CC2C)c1 (stereo not given) returned TRPV1 ag inconclusive, gsp antag 7.9%, RXFP1 agonist 2.9%, TRPV1 PAM -23.0, RXFP1 antag 2.7 and gsp agonist -21.7%.
For CCc1ccc(/C(C)=N/NC(=O)c2ccc(-n3cnnn3)cc2)cc1 the results were TRPV1 ag inconclusive, gsp antag 0.6%, RXFP1 agonist 1.2%, TRPV1 PAM -2.8, RXFP1 antag 9.0 and gsp agonist 2.6%.
Cc1cc(NC(=O)CSc2ncnc3c2cnn3-c2cccc(Cl)c2)no1 was read as TRPV1 ag -2.9, gsp antag -11.4%, RXFP1 agonist 6.31µM*, TRPV1 PAM 3.9, RXFP1 antag 6.2 and gsp agonist -10.5%.
Screening Oc1ccccc1Nc1nc(NCc2ccccc2)c2ccccc2n1 returned TRPV1 ag 3.4, gsp antag inconclusive, RXFP1 agonist 0.6%, TRPV1 PAM 8.7, RXFP1 antag -79.0* and gsp agonist 1.7%[15.4 µM].
`COc1cc(C)c(C(=O)CC(=O)c2c(C)cc(OC)cc2C)c(C)c1` gave gsp antag -5.2%, RXFP1 antag -65.7* and gsp agonist 10.9%.
Screening O=C(NCc1ccc(F)cc1)C1(S(=O)(=O)c2ccc(Cl)cc2)CC1 returned TRPV1 ag 4.7, gsp antag 0.4%, RXFP1 agonist 1.9%, TRPV1 PAM 0.2, RXFP1 antag 6.2 and gsp agonist 13.7%.
For COc1ccc(NC(=O)CSc2nnnn2C2CCCCC2)cc1 the results were TRPV1 ag 14.7, gsp antag 4.9%, RXFP1 agonist -2.2%, TRPV1 PAM 1.2, RXFP1 antag -78.4* and gsp agonist -28.1%.
`Cc1cc(C)n(Cc2ccc(C(=O)NCc3ccco3)o2)n1` gave TRPV1 ag -1.8, gsp antag -1.1%, RXFP1 agonist -0.1%, TRPV1 PAM 8.3, RXFP1 antag -22.3 and gsp agonist -27.0%.
For O=C1CC2(CCCC2)CC(=O)N1 the results were RXFP1 antag -11.4.
Cc1ccccc1NC(=O)c1c(C)[nH]c(=S)c(C#N)c1-c1ccc(Cl)cc1 was read as TRPV1 ag -0.4, gsp antag 0.7%, RXFP1 agonist 8.4%, TRPV1 PAM 15.8, RXFP1 antag -18.1 and gsp agonist -0.7%[15.4 µM].
COc1ccccc1N1CCN(C(=O)C2CCCN(S(=O)(=O)c3ccc4c(c3)CCCN4C(C)=O)C2)CC1 (stereo not given) was read as TRPV1 ag -1.0, gsp antag inconclusive, RXFP1 agonist -1.8%, TRPV1 PAM 10.5, RXFP1 antag -17.2 and gsp agonist -25.6%[15.4 µM].
CN(C)CCCN(C(=O)c1ccc2ccccc2c1)c1nc2cc3c(cc2s1)OCO3 was read as TRPV1 ag -2.5, gsp antag 6.0%, RXFP1 agonist -0.2%, TRPV1 PAM 3.0, RXFP1 antag -60.9* and gsp agonist -55.7%.
`O=c1oc2cc(O)ccc2cc1-c1nc2c(s1)CCc1ccccc1-2` gave TRPV1 ag 83.3*, gsp antag 13.7%, RXFP1 agonist 5.8%, TRPV1 PAM -12.6, RXFP1 antag 4.4 and gsp agonist inconclusive.
`O=C(CSc1nncs1)Nc1cc(S(=O)(=O)N2CCOCC2)ccc1N1CCCC1` gave TRPV1 ag -4.1, gsp antag 8.6%, RXFP1 agonist 17.5%, TRPV1 PAM 3.9, RXFP1 antag -0.5 and gsp agonist 22.4µM*.
For CCOC(=O)N1CCN(C(=O)C(NC(=O)c2ccc(C(C)(C)C)cc2)C(C)C)CC1 (stereo not given) the results were TRPV1 ag 10.7, gsp antag 1.1%, RXFP1 agonist 3.5%, TRPV1 PAM -21.5, RXFP1 antag -4.2 and gsp agonist -11.9%.
Screening CCOC(=O)C(NC(=O)c1ccccc1Cl)(Nc1ccc(C)c(C)c1)C(F)(F)F (stereo not given) returned TRPV1 ag -1.0, gsp antag -10.8%, RXFP1 agonist 2.1%, TRPV1 PAM -0.7, RXFP1 antag -2.1 and gsp agonist 15.0%.
For O=C(NC(NC(=S)Nc1ccccc1Cl)C(Cl)(Cl)Cl)c1cccc(Cl)c1 (stereo not given) the results were TRPV1 ag 16.5, gsp antag inconclusive, RXFP1 agonist -3.0%, TRPV1 PAM -7.9, RXFP1 antag -20.6 and gsp agonist 0.3%.
`CS(=O)(=O)c1ccc(C(=O)OCC(=O)NCc2cccs2)cc1[N+](=O)[O-]` gave gsp antag -3.1%, RXFP1 antag -101.4* and gsp agonist -1.2%[15.4 µM].
`N#Cc1c(NC(=S)NC(=O)Cc2cccs2)sc2c1CCCCC2` gave TRPV1 ag -2.4, gsp antag 31.6µM*, RXFP1 agonist 3.2%, TRPV1 PAM 6.5, RXFP1 antag 2.0 and gsp agonist 32.1%.
`CCOC(=O)C(O)c1ccccc1` (stereo not given) gave RXFP1 antag -6.2.
For O=c1[nH]c(=O)n([C@H]2O[C@H](CO)[C@@H](O)[C@@H]2O)cc1/C=C\Br the results were RXFP1 antag 5.1.
For O=C(CSc1nc2nc(-c3cccs3)cc(C(F)(F)F)c2c(=O)[nH]1)Nc1ccc(F)c(F)c1 the results were TRPV1 ag 1.7, gsp antag -24.2%, RXFP1 agonist 22.8%, TRPV1 PAM -0.5, RXFP1 antag -37.2 and gsp agonist 8.0%[15.4 µM].
